In PubChem BioAssay (NCI):
This is part of a sample that, as a whole, favours compounds with a hit. Of some 79,000 tested, about 15% had one in any assay. Active and inactive are the calls of the source. No stated cut-off is given here; in the data, active means growth inhibition above about 70%; inactive means the rest.

Key:
[1] = NCI Yeast Anticancer Drug Screen. Data for the rad50 strain (AID 155);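 further: 0% = growth of vehicle-only cultures of the same strain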; settings: S. cerevisiae rad50 strain growth inhibition, active compounds read high
Outline: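 Inhibition values express reduced yeast growth in compound-treated cultures relative to vehicle-treated controls.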

[2] = NCI Yeast Anticancer Drug Screen. Data for the mec2-1 strain (AID 157); settings: S. cerevisiae mec2-1 strain, active compounds read high
Outline: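 Vehicle-treated cultures served as reference for growth inhibition of compound-exposed mec2-1 yeast.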

[3] = NCI Yeast Anticancer Drug Screen. Data for the sgs1 mgt1 strain (AID 161);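 further: 0% = growth of cultures given vehicle only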; settings: S. cerevisiae sgs1 mgt1 strain, active compounds read high
Outline: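 Inhibition of yeast growth, normalised to vehicle-treated controls, is reported for a strain bearing genetic alterations in DNA damage repair.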

[4] = NCI Yeast Anticancer Drug Screen. Data for the cln2 rad14 strain (AID 165);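 further: 0% = growth equal to vehicle treated cultures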; settings: S. cerevisiae cln2 rad14 strain, active compounds read high
Outline: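 Each compound was tested on cln2 rad14 yeast. Inhibition of growth was calculated against vehicle-exposed controls.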

[5] = NCI Yeast Anticancer Drug Screen. Data for the bub3 strain (AID 167); settings: S. cerevisiae bub3 mutant strain, active compounds read high
Outline: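 Steps: expose the mutant yeast strain to compound; grow alongside vehicle-treated cultures; measure growth; express inhibition against the vehicle cultures.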

[6] = NCI Yeast Anticancer Drug Screen. Data for the mlh1 rad18 strain (AID 175); settings: S. cerevisiae mlh1 rad18 strain growth inhibition, active compounds read high
Outline: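 Vehicle-treated cultures served as the reference for growth inhibition in a yeast strain carrying DNA damage repair alterations exposed to each compound.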

[7] = at 5.0 µM (retest, dose inferred, filed as 0.5)
[8] = at 50.0 µM (retest, dose inferred, filed as 5.0)

Measured: growth inhibition

COc1ccc(CCCCI)cc1
active: [1]; [8] 95% | [1]; at 50.0 µM 94.6% | [2]; [8] 94% | [2]; at 50.0 µM 95.2% | [3]; [8] 97% | [3]; at 50.0 µM 94.2% | [4]; [8] 97% | [4]; at 50.0 µM 96.4% | [5]; [8] 96% | [5]; at 50.0 µM 97% | [6]; [8] 98% | [6]; at 50.0 µM 96.9%
inactive: [1]; [7] -4% | [2]; [7] -14% | [3]; [7] -6% | [4]; [7] 2% | [5]; [7] 0% | [6]; [7] 16%

COc1ccc2ccccc2c1-c1c(O)ccc2ccccc12
inactive: [1]; [7] 0% | [2]; [7] -5% | [3]; [7] -2% | [3]; [8] 63% | [4]; [7] -5% | [5]; [7] -6% | [5]; [8] 64% | [6]; [7] -8%
active: [1]; [8] 80% | [1]; at 50.0 µM 93.5% | [2]; [8] 71% | [2]; at 50.0 µM 95.8% | [3]; at 50.0 µM 97.2% | [4]; [8] 72% | [4]; at 50.0 µM 93.3% | [5]; at 50.0 µM 97.9% | [6]; [8] 78% | [6]; at 50.0 µM 96%

CCCCCCCCCCCCCCCCOC(=O)C[n+]1cccc(C(N)=O)c1
inactive: [1]; [7] 2% | [1]; [8] 50% | [2]; [7] 8% | [3]; [7] 27% | [4]; [7] -5% | [4]; [8] 22% | [4]; at 50.0 µM 36% | [5]; [7] -1% | [6]; [7] 42%
active: [1]; at 50.0 µM 89.8% | [2]; [8] 85% | [2]; at 50.0 µM 94.4% | [3]; [8] 92% | [3]; at 50.0 µM 97.2% | [5]; [8] 79% | [5]; at 50.0 µM 73% | [6]; [8] 82% | [6]; at 50.0 µM 92.3%

Cc1cc(N/N=C(\c2ccccc2)c2ccccn2)nc2ccccc12
inactive: [1]; [7] 33% | [2]; [7] 10% | [3]; [7] 14% | [4]; [7] -7% | [4]; [8] 69% | [5]; [7] 19% | [6]; [7] 25%
active: [1]; [8] 91% | [1]; at 50.0 µM 96.9% | [2]; [8] 91% | [2]; at 50.0 µM 97.8% | [3]; [8] 83% | [3]; at 50.0 µM 96.5% | [4]; at 50.0 µM 97.6% | [5]; [8] 90% | [5]; at 50.0 µM 97.4% | [6]; [8] 92% | [6]; at 50.0 µM 97.5%

COc1cc2c(c(OC)c1OC)-c1ccc(=O)c(OC)cc1[C@@H](N)CC2
inactive: [1]; [7] 25% | [1]; [8] 22% | [1]; at 50.0 µM -5.6% | [2]; [7] 22% | [2]; [8] 16% | [2]; at 50.0 µM -26.4% | [3]; [7] 22% | [3]; [8] 21% | [3]; at 50.0 µM -12.5% | [4]; [7] 24% | [4]; [8] 32% | [4]; at 50.0 µM -15.4% | [5]; [7] 25% | [5]; [8] 19% | [5]; at 50.0 µM -5.1% | [6]; [7] 29% | [6]; [8] 26% | [6]; at 50.0 µM -49.5%

CCCCN1CSC(=S)N(Cc2ccccc2)C1
inactive: [1]; [7] 2% | [1]; [8] 38% | [1]; at 50.0 µM 32.8% | [2]; [7] 3% | [2]; [8] 3% | [2]; at 50.0 µM -21.7% | [3]; [7] 13% | [3]; [8] 30% | [3]; at 50.0 µM 10.3% | [4]; [7] 30% | [4]; [8] 25% | [4]; at 50.0 µM -41.1% | [5]; [7] 5% | [5]; [8] 38% | [5]; at 50.0 µM 23.8% | [6]; [7] -10% | [6]; [8] 38% | [6]; at 50.0 µM 31.4%

Cn1cc(NC(=O)Nc2cc(C(=O)Nc3cc(C(=O)Nc4cc(S(=O)(=O)O)c5cc(S(=O)(=O)O)cc(S(=O)(=O)O)c5c4)n(C)c3)n(C)c2)cc1C(=O)Nc1cc(C(=O)Nc2cc(S(=O)(=O)O)c3cc(S(=O)(=O)O)cc(S(=O)(=O)O)c3c2)n(C)c1
active: [1]; [8] 90% | [1]; at 50.0 µM 86% | [2]; [8] 80% | [3]; [8] 77% | [5]; [8] 92% | [5]; at 50.0 µM 77.5% | [6]; [8] 83% | [6]; at 50.0 µM 87%
inactive: [1]; [7] 35% | [2]; [7] 20% | [2]; at 50.0 µM 66.8% | [3]; [7] 21% | [3]; at 50.0 µM 64.2% | [4]; [7] 32% | [4]; [8] 48% | [4]; at 50.0 µM 60.5% | [5]; [7] 30% | [6]; [7] 26%

[N-]=[N+]=CC(=O)CCC(NC(=O)OCc1ccccc1)C(=O)OCc1ccccc1 (centres undefined)
active: [1]; [7] 96% | [1]; [8] 99% | [1]; at 50.0 µM 91.2% | [2]; [7] 97% | [2]; [8] 100% | [2]; at 50.0 µM 93.1% | [3]; [7] 96% | [3]; [8] 99% | [3]; at 50.0 µM 90.5% | [4]; [7] 96% | [4]; [8] 99% | [4]; at 50.0 µM 90.9% | [5]; [7] 97% | [5]; [8] 100% | [5]; at 50.0 µM 89% | [6]; [7] 97% | [6]; [8] 98% | [6]; at 50.0 µM 90.8%
